DT40 TDP1 no CPT: qHTS for Inhibitors of human tyrosyl-DNA phosphodiesterase 1 (TDP1): qHTS in cells in absence of CPT. DT40 Tdp1-/- hTDP1 cells, no CPT, ATP luminescence, 48 h. Potency, µM (top dose mostly 46.2 µM), for the others: at the highest dose activity change, negative = growth inhibition, actives largely listed as inhibitors. 420,000 compounds, 15% hits. AID 686978, 2013; note: potency is the fitted concentration of half-maximal effect; nearly all actives have a fitted effect of over 55% in size
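Seeded 400 DT40-hTDP1 cells/well (vehicle DMSO, no 20 nM CPT); pinned compounds; ≥48 hr at 37 °C; CellTiter-Glo luminescence as viability measure.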
HT1080 IDH1KD tx: qHTS for induction of synthetic lethality in tumor cells producing 2HG: qHTS for the HT-1080-IDH1KD cell line; Potency, µM (titrated, usually from 46.1 µM), inactives show at the highest dose activity, negative = toxicity, hits mostly cytotoxic; HT-1080 IDH1 knockdown viability, ATP luminescence, 48 h; 360,000 compounds, 2% hits; AID 686971, 2013;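 note: potency is the fitted concentration of half-maximal effect; 0% = DMSO wells and -100% = cell-free medium wells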
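Luminescent ATP read-out (CellTiter-Glo, 10 min at room temperature) after 48 h compound exposure at 37 °C gave viability of IDH1-knockdown HT-1080 cells. Activity was normalised to DMSO and cell-free wells, then fitted as concentration-response curves.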
ELG1 repair inh: qHTS screen for small molecules that inhibit ELG1-dependent DNA repair in human embryonic kidney (HEK293T) cells expressing luciferase-tagged ELG1 | HEK293T ELG1-luciferase reporter, luminescence, 16 h; DNA damage induced by 5-fluorouridine | Potency, µM (top dose mostly 46.1 µM), without a hit: top-dose activity change, negative = inhibition, actives largely listed as inhibitors | 330,000 compounds, 2.3% hits | AID 504467, 2011; note: potency is the fitted concentration of half-maximal effect; nearly all actives have a fitted effect of over 55% in size
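Quantitative HTS, concentration-response format. 2,000 cells/well co-treated with 5-fluorouridine and compound, 16 hr in 5% CO2 at 37 °C; ONE-Glo luminescence read after 30 min.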
DT40 TDP1 CPT: qHTS for Inhibitors of human tyrosyl-DNA phosphodiesterase 1 (TDP1): qHTS in cells in presence of CPT; chicken DT40 Tdp1-/-;hTDP1 cells + 20 nM CPT, ATP luminescence, 48 h; 420,000 compounds, 12% hits; AID 686979, 2013; Potency, µM (titrated, usually from 46.2 µM), for inactives: at the highest dose activity change, negative = growth inhibition, most hits filed as inhibitors; note: potency is the fitted concentration of half-maximal effect; nearly all actives have a fitted effect of over 55% in size
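Chicken DT40 Tdp1-/- cells complemented with human TDP1, 400 cells/well, exposed to compounds plus 20 nM camptothecin for at least 48 h at 37 C; viability read as ATP content by CellTiter-Glo luminescence.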
HT1080-NT tox: qHTS for induction of synthetic lethality in tumor cells producing 2HG: qHTS for the HT-1080-NT fibrosarcoma cell line | HT-1080-NT fibrosarcoma viability, CellTiter-Glo ATP luminescence, 48 h | Potency, µM (top dose mostly 46.1 µM), inactives show at the highest dose activity, negative = less viability, actives largely listed as cytotoxic | 360,000 compounds, 1.6% hits | AID 686970, 2013;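 note: NT is the 2HG producing partner of a matched IDH1 knockdown line; potency is the fitted concentration of half-maximal effect; 0% = DMSO-treated cells and -100% = media-only wells without cells; nearly all actives have a fitted effect of over 55% in size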
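Luminescent CellTiter-Glo readout after 48 hours of compound exposure at 37 degrees C defined viability of HT-1080-NT cells. Activity was normalized to DMSO wells and cell-free media wells; concentration-response curves were fitted and assigned curve classes.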
IL-1B inflam inh: qHTS for Inhibitors of Inflammasome Signaling: IL-1-beta AlphaLISA Primary Screen; 360,000 compounds, 4.7% hits; THP-1 LPS/ATP IL-1B secretion, AlphaLISA, 16 h; stronger effect = lower value; activity change, % at 57.5 µM; in the data active = activity change below about -50%; inconclusive = mostly about -30% to -49%
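THP-1 cells pretreated 1 hr with compounds (up to 57.5 uM final), then stimulated with LPS (250 ng/mL final) plus ATP (1.25 mM final); secreted IL-1B measured by AlphaLISA after 16 hr, decreased signal indicating inhibition.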
* marks the source's active call; other numbers are inactive results; ? = inconclusive; . = no result given; [ ] = dose if it differs, or a comment. The list is not random: actives were taken first. Their share in the collection is about 19%. Unless noted, calls come from the whole dose curve; as a rule, active = well fitted curve in the direction sought with a large enough effect; inconclusive = small, poorly fitted or top-dose-only effect, or another doubt; inactive = no such curve, though single readings can be large; an effect the other way counts as inactive or inconclusive. Unless noted, % is set by controls: 0 for no effect and ±100 for the full control effect.

SMILES | DT40 TDP1 no CPT | HT1080 IDH1KD tx | ELG1 repair inh | DT40 TDP1 CPT | HT1080-NT tox | IL-1B inflam inh
Fc1ccc(F)c(CNc2ncnc3cc(Cl)ccc23)c1 | 14.6µM* | ? | -23.8% | 14.6µM* | ? | ?
Cc1ncc2c(c1CNC(=O)c1ccc3c(c1)OCO3)CCN(C(=O)c1ccoc1)C2 | -13.3% | . | . | 1.6%[9.04 µM] | . | .
Cc1cc(C)cc(-n2c(SCC(=O)Nc3ccc4c(c3)OCCO4)nc3c([nH]c4ccccc43)c2=O)c1 | -5.0% | . | . | 9.1% | . | .
COc1ccc(NS(=O)(=O)c2ccc(-n3cnnn3)cc2)cc1OC | 9.2µM* | -15.8% | -17.6% | 16.4µM* | ? | 17.0
O=C(NNC(=O)c1ccc(NC(=O)c2ccccc2)cc1)c1ccccc1 | ? | ? | ? | -23.5% | ? | 8.7
CC(=NN1CC(=O)NC1=O)c1ccc([N+](=O)[O-])o1 | 16.4µM* | -4.4% | . | ? | ? | 8.5
O=C(c1cccc(F)c1)N1CCC[C@@]2(CCN(c3cccc(-c4ccccc4)c3)C2)C1 | 20.6µM* | . | . | 20.6µM* | . | .
Cc1ccc(C(=O)NNC(=S)NC(=O)c2ccccc2)cc1 | 16.4µM* | ? | . | 18.4µM* | ? | 47.5
COC(=O)CCC/C=C1/SCC(NC(=O)c2ccccc2)C1=O (stereo not given) | 16.4µM* | -3.7% | 20.0% | 25.9µM* | -2.7% | 2.9
Cc1cccc(NC(=O)CC2C(=O)OCCN2Cc2ccccc2)c1 (stereo not given) | -25.7% | . | . | -23.7% | . | .
O=C(NC1CCCCC1)C(c1ccccn1)N(C(=O)c1csnn1)c1ccccc1F (stereo not given) | -14.9% | 5.5% | 6.0% | -16.1% | 6.3% | 23.2
COc1ccc(NC(=O)CN2CCN(c3c(C)cc(C)cc3C)CC2)cc1 | -22.5% | -14.0% | -10.7% | -28.8% | -6.9% | -7.6
Cc1ccc(OCC(=O)N2CCC3(CC2)CC(=O)c2ccccc2O3)cc1 | 13µM* | 1.0% | -17.8% | 20.6µM* | 3.1% | -2.5
CCCCC(C(=O)N/N=C/c1ccccn1)C(=O)N/N=C/c1ccccn1 | -11.2% | 1.8% | ? | -4.6% | -0.1% | .
Cc1cc(C)c2c(CN(Cc3ccccc3)Cc3ccccc3)cc(=O)oc2c1 | 16.4µM* | -19.5% | . | 23.1µM* | -16.6% | 18.5
COc1ccc(-c2cc3ccccc3oc2=O)cc1NC(=O)c1ccc([N+](=O)[O-])o1 | 14.6µM* | ? | -8.8% | 20.6µM* | -11.2% | -9.2
Cc1ccccc1/C=C/C1=NCCN1 | -0.2% | -0.3% | 22.9% | -14.0% | 0.0% | -91.8*
Cc1nc(-c2ccc(NC(=O)C3CCCCC3)cc2)cs1 | 20.6µM* | -11.4% | ? | -22.4% | -8.4% | -14.4
COC(=O)c1ccc(Nc2nnc(-c3ccc(C)c(S(=O)(=O)N4CCN(C)CC4)c3)c3ccccc23)cc1 | 23.1µM* | . | . | ? | . | .
OC(CN1CCN(Cc2ccc3c(c2)OCO3)CC1)c1c[nH]c2ccccc12 (stereo not given) | ? | 0.6% | 13µM* | 11.6µM* | -2.9% | ?
CC(=O)Nc1ccc(OCCCNC(=O)c2c(-c3ccccc3)noc2C)cc1 | 14.6µM* | -0.4% | ? | ? | 0.7% | 13.3
N/C(=N\OC(=O)Cc1cccc2ccccc12)c1ccccn1 | ? | -11.2% | ? | ? | -10.0% | -2.5
C[C@H]1CN([C@@H](C)CO)C(=O)CCCn2cc(nn2)CO[C@@H]1CN(C)S(=O)(=O)c1ccc(Oc2ccccc2)nc1 | -39.4% | 1.5% | . | -39.4% | -0.3% | -0.1
CCOC(=O)c1ccccc1NC(=O)CSc1ncc(C(=O)OCC)c(N)n1 | ? | 4.3% | ? | ? | 0.0% | 11.1
CC(C)CNc1nc(Oc2ccc(=O)n(C)n2)nc(N2CCOCC2)n1 | -7.6% | -4.8% | ? | -19.9% | 10.8% | 5.5
SMILES | DT40 TDP1 no CPT | HT1080 IDH1KD tx | ELG1 repair inh | DT40 TDP1 CPT | HT1080-NT tox | IL-1B inflam inh
C[C@H]1COC(=O)[C@H](Cc2ccc(F)cc2)C/C=C\C[C@H](CC(=O)N(CCO)Cc2ccccc2)C(=O)N1 | ? | 16.9% | ? | ? | 10.4% | -1.4
Cc1ccc2nc(NCCO)nc(-c3ccccc3)c2c1 | 25.9µM* | -14.4% | -7.7% | ? | -3.4% | -22.9
CCC(C(=O)NC1CCCC1)N(C(=O)Cn1nnc(-c2ccc(OC)c(OC)c2)n1)c1cccc(O)c1 (stereo not given) | -21.2% | 5.7% | -7.5% | -13.6% | -1.7% | 1.4
CCc1cccc(NC(=O)CSc2ncc3c(n2)-c2ccccc2N(CC)S3(=O)=O)c1 | -29.9% | . | . | -31.5% | . | .
O=C1CC2(CCCC2)CC(=O)N1CCNC[C@H]1COc2ccccc2O1 | -22.5% | . | . | 3.2% | . | .
O=C(Nc1ccc(S(=O)(=O)Nc2ncccn2)cc1)c1ccc(Br)o1 | -1.3% | 6.0% | -7.8% | -15.3% | 19.4% | 13.7
Cc1ccc(OCc2cc(C(=O)N3CCCC(C)C3)no2)cn1 (stereo not given) | 20.6µM* | -0.9% | . | 16.4µM* | -1.2% | 24.0
COc1cccc(CNC23CC4CC(CC(C4)C2)C3)c1OCc1ccccc1 | 10.3µM* | -11.6% | ? | 9.2µM* | -25.3% | -96.5*
CC(C)(C)CNC(=O)C1(C)CCN1C(=O)c1ccccc1CCc1ccccc1 (stereo not given) | 16.4µM* | -19.9% | . | 20.6µM* | -0.8% | -17.7
O=C(O)c1c(Cl)c(Cl)c(Cl)c(Cl)c1-c1c2cc(I)c(=O)c(I)c-2oc2c(I)c(O)c(I)cc12 | 15µM* | . | . | ? | . | .
O=C(CS(=O)(=O)c1cccc2nsnc12)N1CCN(c2ccccc2F)CC1 | -20.6% | . | . | -17.4% | . | .
CCNC(=O)c1ccccc1-c1nc(-c2ccccc2Cl)no1 | 18.4µM* | 0.4% | -0.8% | ? | -7.9% | 14.6
